Among the data in PubChem BioAssay (NCATS) are Potency values, retold here.

Records with an inconclusive call do not appear. A number with no mark means an inactive call. Active and inactive are the calls of the source. Unless noted, calls come from the whole dose curve; as a rule, active = well fitted curve in the direction sought with a large enough effect; inconclusive = small, poorly fitted or top-dose-only effect, or another doubt; inactive = no such curve, though single readings can be large; an effect the other way counts as inactive or inconclusive.

Assay [1] can be described thus: qHTS for Inhibitors of the Functional Ribonucleoprotein Complex (vRNP) of Lassa (LASV) Arenavirus: Viability assay - alamar blue signal for LASV Primary Screen (AID 1347083; calls by dose curve; tested in HEK293 reporter line; note: series mostly up to about 57 µM; nearly all actives have a fitted effect of over 80% in size).
The nature of assay [2]: qHTS for Inhibitors of the Functional Ribonucleoprotein Complex (vRNP) of Lymphocytic Choriomeningitis Arenaviruses (LCMV): Viability assay - alamar blue signal for LCMV Primary Screen (AID 1347085; calls by dose curve; tested in HEK293 reporter line; note: series mostly up to about 57 µM; nearly all actives have a fitted effect of over 80% in size).
Assay [3] has as its target Nucleoprotein (Lymphocytic choriomeningitis virus (strain Armstrong)) (UniProt P09992). Description: qHTS for Inhibitors of the Functional Ribonucleoprotein Complex (vRNP) of Lymphocytic Choriomeningitis Arenaviruses (LCMV): LCMV Primary Screen - GLuc reporter signal (AID 1347086; calls by dose curve; note: series mostly up to about 57 µM; nearly all actives have a fitted effect of over 70% in size).
Assay [4] is described as follows: qHTS of pediatric cancer cell lines to identify multiple opportunities for drug repurposing: Primary screen for TC32 cells (AID 1347089). Note: nearly all actives have a fitted effect of over 60% in size. A digest of the protocol:
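Luminescent ATP read-out (CellTiter-Glo) of metabolically active TC32 cells after 48 h exposure. Concentration-response curves came from 11-point (MIPE, 0.78 nM–46 µM) or 8-point (NPC, 0.59 nM–46 µM) primary titrations; follow-up used 11 points.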

Assay [5] can be described thus: qHTS of pediatric cancer cell lines to identify multiple opportunities for drug repurposing: Primary screen for DAOY cells (AID 1347090). Note: series mostly up to about 46 µM; nearly all actives have a fitted effect of over 55% in size. Put shortly: (§1)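 Eight- or eleven-point concentration series, 48 h treatment at 37 degrees C in growth media; readout CellTiter-Glo luminescence. Potency and efficacy were taken from the concentration-response curves.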
A short description of assay [6]: qHTS of pediatric cancer cell lines to identify multiple opportunities for drug repurposing: Primary screen for SJ-GBM2 cells (AID 1347091). A digest of the protocol:
as §1

Assay [7] is described as follows: qHTS of pediatric cancer cell lines to identify multiple opportunities for drug repurposing: Primary screen for A673 cells (AID 1347092). Note: nearly all actives have a fitted effect of over 45% in size. Note: potency is the fitted concentration of half-maximal effect. A digest of the protocol: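 Cell viability of A673 measured by CellTiter-Glo ATP luminescence after 48 hours compound exposure. Dilution series spanned 0.78 nM to 46 µM (MIPE, 11-point) or 0.59 nM to 46 µM (NPC, 8-point); bortezomib 2.3 uM positive control.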

The nature of assay [8]: qHTS of pediatric cancer cell lines to identify multiple opportunities for drug repurposing: Primary screen for SK-N-MC cells (AID 1347093). Note: potency is the fitted concentration of half-maximal effect. A digest of the protocol:
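Metabolically active cells were quantified by ATP-dependent luminescence (CellTiter-Glo, 15 min at room temperature) following 48 h treatment. Cells had been plated at 500-1,000 per well and settled for 5 h beforehand.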

Assay [9] can be described thus: qHTS of pediatric cancer cell lines to identify multiple opportunities for drug repurposing: Primary screen for NB-EBc1 cells (AID 1347095). Note: potency is the fitted concentration of half-maximal effect. A digest of the protocol: (§2)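 Cells seeded at 500-1,000 cells/well in growth media, rested 5 hours at 37 degrees C, 5% CO2, then dosed; MIPE compounds at 11-point (from 0.78 nM) and NPC at 8-point (from 0.59 nM) final concentrations. Viability by CellTiter-Glo luminescence after 48 hours.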

Assay [10] in a line: qHTS of pediatric cancer cell lines to identify multiple opportunities for drug repurposing: Primary screen for BT-37 cells (AID 1347094). Note: series mostly up to about 57 µM. A digest of the protocol: as §2

Nucleoprotein (Lymphocytic choriomeningitis virus (strain Armstrong)), sequence (P09992 whole entry, looked up): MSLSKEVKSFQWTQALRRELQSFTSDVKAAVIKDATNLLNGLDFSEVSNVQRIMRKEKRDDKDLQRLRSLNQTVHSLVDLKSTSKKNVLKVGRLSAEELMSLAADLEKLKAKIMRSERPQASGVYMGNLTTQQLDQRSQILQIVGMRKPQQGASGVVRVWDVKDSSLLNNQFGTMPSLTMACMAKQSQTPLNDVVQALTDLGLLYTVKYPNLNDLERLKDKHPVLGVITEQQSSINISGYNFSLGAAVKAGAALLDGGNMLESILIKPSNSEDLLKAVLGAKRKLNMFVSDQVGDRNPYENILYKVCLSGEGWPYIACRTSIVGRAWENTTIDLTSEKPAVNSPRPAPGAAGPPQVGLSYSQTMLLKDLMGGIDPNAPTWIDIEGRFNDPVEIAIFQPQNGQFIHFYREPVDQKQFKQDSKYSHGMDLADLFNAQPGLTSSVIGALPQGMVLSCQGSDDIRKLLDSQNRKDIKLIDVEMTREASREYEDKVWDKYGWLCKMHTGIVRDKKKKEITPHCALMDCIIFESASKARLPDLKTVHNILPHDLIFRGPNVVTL

On to `N[C@@H]1C[C@H]1c1ccccc1`, for which the Potency entry in assay [1], in [2], in [3], in [4], in [5] and in [6] was “inactive” each time. The Potency result in assay [7], in assay [8] and in assay [9] was “inactive” in each case.
`Nc1ccncc1`: the Potency result in assay [1], in assay [2], in assay [3], in assay [4], in assay [5] and in assay [6] was “inactive” in each case. The Potency entry in assay [7], in assay [8] and in [9] was “inactive” throughout.
Consider `CC(=O)Nc1cc([As](=O)(O)O)ccc1O`, for which the Potency entry in assay [1], in [2], in assay [3], in [4], in assay [5] and in assay [6] was “inactive” each time. For the same compound, the Potency entry in assay [7], in [8] and in assay [9] was “inactive” in each case.
Regarding `Oc1ccccc1-c1ccccc1`, the Potency result in assay [1], in assay [2], in [3], in [4], in [5] and in assay [6] was “inactive” each time. The Potency entry in [7], in [8], in assay [10] and in [9] was “inactive” in each case.
For `N[C@@H](Cc1ccc(Oc2cc(I)c(O)c(I)c2)c(I)c1)C(=O)O`, the Potency result in assay [1], in [2], in [3], in assay [4], in assay [5] and in assay [6] was “inactive” in each case. Moreover, the Potency entry in assay [7], in assay [8], in assay [10] and in assay [9] was “inactive” in each case.
Regarding `CC[C@@H](CO)NC(=O)[C@@H]1C=C2c3cccc4c3c(cn4C)C[C@H]2N(C)C1`, the Potency result in assay [1], in [2], in assay [3], in assay [4], in assay [5] and in [6] was “inactive” throughout. In addition, the Potency entry in [8], in assay [10] and in [9] was “inactive” each time.
For the compound `CC(C)(N)Cc1ccc(Cl)cc1`, the Potency result in assay [1], in assay [2], in assay [3], in assay [4], in assay [5] and in [6] was “inactive” throughout. Moreover, the Potency entry in assay [7], in assay [8], in [10] and in assay [9] was “inactive” in each case.
Consider `CC(C)NCC(O)c1ccccc1Cl` (stereo unspecified), for which the Potency entry in assay [1], in assay [2], in assay [3], in assay [4], in assay [5] and in assay [6] was “inactive” in each case. Besides, the Potency result in assay [7], in [8] and in assay [9] was “inactive” each time.
In the case of `FC(F)(F)c1cccc(C2=CCN(CCc3ccc4ccccc4c3)CC2)c1`, the Potency entry in assay [1], in assay [2], in assay [3], in [4], in assay [5] and in assay [6] was “inactive” throughout. Besides, the Potency result in assay [7], in assay [8], in assay [10] and in assay [9] was “inactive” throughout.
For `c1ccc(C2CC2)c(OCC2=NCCN2)c1`, the Potency result in assay [1], in assay [2], in assay [3], in assay [4], in [5] and in assay [6] was “inactive” each time. Further, the Potency entry in [7], in assay [8], in assay [10] and in [9] was “inactive” each time.
Regarding `c1ccc2c(c1)Nc1ccccc1S2`, the Potency entry in assay [1], in [2], in assay [3], in assay [4], in [5] and in [6] was “inactive” each time. The Potency result in assay [7], in assay [8] and in assay [9] was “inactive” each time.
Regarding `COc1ccc(C(CN(C)C)C2(O)CCCCC2)cc1` (stereo unspecified), the Potency result in assay [1], in assay [2], in assay [3], in assay [4], in assay [5] and in assay [6] was “inactive” each time. Besides, the Potency entry in assay [7], in assay [10] and in assay [9] was “inactive” throughout.
For the compound `Clc1ccc(CCC(Cn2ccnc2)Sc2c(Cl)cccc2Cl)cc1` (stereo unspecified), the Potency result in [1], in assay [2], in assay [3], in [4], in [5] and in assay [6] was “inactive” throughout. In addition, the figures for the Potency in [7], in [8] and in assay [9] were 23.5 µM (active), 23.5 µM (active) and 21.1 µM (active), respectively.
`Cc1ccc(-c2nc3ccc(C)cn3c2CC(=O)N(C)C)cc1`: the Potency result in [1], in assay [2], in assay [3], in assay [4], in assay [5] and in assay [6] was “inactive” throughout. Moreover, the Potency entry in assay [7], in [8], in assay [10] and in assay [9] was “inactive” each time.
As for `CCCN1CCC[C@@H]2Cc3[nH]ncc3C[C@H]21`, the Potency entry in assay [1], in [2], in [3], in assay [4], in [5] and in assay [6] was “inactive” each time. In addition, the Potency result in assay [7], in [8] and in [9] was “inactive” throughout.
On to `Cc1ccc2c(c1)C1CN(C)CCC1N2` (stereo unspecified), for which the Potency result in assay [1], in assay [2], in [3], in assay [4], in assay [5] and in assay [6] was “inactive” throughout. For the same compound, the Potency result in [7] and in assay [8] was “inactive” throughout.
On to `CC[N+](CC)(CC)CC`, for which the Potency entry in assay [1], in [2], in assay [3], in assay [4], in assay [5] and in assay [6] was “inactive” throughout. Also, the Potency entry in assay [7], in assay [8] and in [9] was “inactive” each time.
`Cc1ccc(S(=O)(=O)N[C@@H](CCCCN)C(=O)CCl)cc1`: the Potency result in [1], in [2], in assay [3], in [4], in assay [5] and in assay [6] was “inactive” throughout. For the same compound, the Potency entry in [7], in assay [10] and in assay [9] was “inactive” each time. In assay [8], the Potency is 21.1 µM (active).
On to `O=C(NC(O)C(Cl)(Cl)Cl)NC(O)C(Cl)(Cl)Cl` (stereo unspecified), for which the Potency result in assay [1], in [2], in assay [3], in [4], in [5] and in [6] was “inactive” each time. Besides, the Potency entry in assay [7], in assay [8], in assay [10] and in assay [9] was “inactive” each time.
`NCC(O)c1ccc(O)cc1` (stereo unspecified): the Potency result in [1], in assay [2], in [3], in assay [4], in assay [5] and in assay [6] was “inactive” in each case. Also, the Potency result in [7], in [8], in [10] and in assay [9] was “inactive” in each case.
Turning to `NCCc1cc(O)c(O)cc1O`, the Potency entry in assay [1], in [2], in assay [3], in assay [4], in assay [5] and in [6] was “inactive” in each case. Moreover, the Potency entry in assay [7], in [8] and in assay [9] was “inactive” throughout.
With `COc1ccccc1N1CCNCC1`, the Potency entry in assay [1], in assay [2], in assay [3], in [4], in assay [5] and in assay [7] was “inactive” in each case. The Potency result in [10] and in [9] was “inactive” each time.
`NP(N)(=O)NC(=O)c1ccc(F)cc1`: the Potency result in [1], in assay [2], in assay [3], in [4], in [5] and in [7] was “inactive” in each case. Further, the Potency entry in [8] and in assay [9] was “inactive” each time.
With `CN1CCN(C(=O)O[C@H]2c3nccnc3C(=O)N2c2ccc(Cl)cn2)CC1`, the Potency entry in assay [1], in assay [2], in [3], in assay [4], in assay [5] and in assay [7] was “inactive” throughout. For the same compound, the Potency entry in [8] and in assay [9] was “inactive” throughout.
